Four compounds from PubChem BioAssay can be followed below.

The source made the active and inactive calls. Unless noted, the rule behind the calls is not given here.

For assay [1], the system named is Wnt5a (protein binding on small-molecule microarray). The experiment in a line: Wnt5a binders on small-molecule microarray, primary screen, biophysical, 635/667 nm fluorescence (AID 1142).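 Note: fluorescence read at 667 nm with signal to noise per printed feature.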 The note with it: 635 nm fluorescence, higher = more signal.
A short description of assay [2]: cell viability in Huh7 cells, primary screen, cytotoxicity control for HCV replication inhibitor project, CellTiter-Glo luminescence, basal, 48 h (AID 1143).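 Note: Huh7 hepatoma cells carrying a hepatitis C replication reporter with no stimulus; test concentration not given here.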 The conditions noted are these: Huh7 HCV replicon, higher = more signal, called active from +8 up or from −8 down. For orientation: Cellular ATP, detected with luciferase, serves as a proxy for viable cell number.

Assay [3] can be described thus: P. aeruginosa biofilm formation inhibitors, primary screen, PAO1 strain, BacTiter-Glo luminescence, LB-PBS (AID 1144). The conditions noted are these: 12 h, higher = more signal.
Assay [4] is described as follows: CREB reporter modulators without forskolin, primary screen, cell-based, PC12, CRE-LacZ reporter, unstimulated (AID 1145). The note with it: no forskolin, luminescence, 4.5 h, higher = more signal, called active from +8 up or from −8 down.
Assay [5] in a line: CREB reporter modulators under forskolin, primary screen, cell-based, PC12, CRE-LacZ reporter, forskolin-stimulated (AID 1146).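 Note: PC12 cells with 6xCRE LacZ reporter stimulated by forskolin 10 µM; beta-galactosidase reporter signal reflecting CREB driven transcription.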 The conditions noted are these: luminescence, 4.5 h, higher = more signal, called active from +8 up or from −8 down.
The target in assay [6] is Streptavidin (Streptomyces avidinii) (UniProt P22629). The experiment in a line: streptavidin binders on small-molecule microarray, primary screen, artefact control for SMM compound annotation, biophysical, 635/667 nm fluorescence (AID 1147).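 Note: signal reflects streptavidin binding to arrayed compounds as a control protein.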 The note with it: streptavidin binding, higher = more signal.
Assay [7] is described as follows: small-molecule binders of probe aInhba, primary screen, biochemical, small-molecule microarray, 635/667 nm fluorescence (AID 1148).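 Note: score merges 667nm spot fluorescence with signal-to-noise for antibody binding to printed compounds.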 The conditions noted are these: higher = more signal.
Assay [8] deals with Torsin-1A (Homo sapiens) (UniProt O14656). The experiment in a line: torsin A binders from cell lysate, primary screen, small-molecule microarray, wild-type, 635/667 nm (AID 1149). The conditions noted are these: COS7 hTOR1A-WT lysate, 635 nm fluorescence, higher = more signal.
For assay [9] the target is unchanged. The experiment in a line: small-molecule binders of mutant TOR1A in lysate, primary screen, cell lysate, small-molecule microarray, COS7 lysate, 635/667 nm fluorescence (AID 1150).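 Note: score pools 667 nm emission and signal to noise measuring lysate protein binding.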 The conditions noted are these: COS7 hTOR1A mutant lysate, 635 nm fluorescence, higher = more signal.
Assay [10] relates to Sonic hedgehog protein (Shh). The experiment in a line: small-molecule binders of Shh protein, primary screen, biochemical, small-molecule microarray, 635/667 nm fluorescence (AID 1151).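 Note: Shh protein binding to compounds spotted on small-molecule microarray slides; score combines spot fluorescence intensity with signal-to-noise across triplicate slides.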 The conditions noted are these: small-molecule microarray binding, 635 nm fluorescence; higher = more signal.
A short description of assay [11]: E. coli DRC41 culture turbidity changes, primary screen, E. coli filamentation inducer project, strain DRC41, OD650, 48 h (AID 1152).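 Note: E. coli MC1000 strain DRC41 lacking acrAB efflux pump and sulA.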 The conditions noted are these: E. coli DRC41 (acrAB sulA), higher = more signal, called active from +8 up or from −8 down.
Assay [12] can be described thus: small-molecule binders of probe aLefty1, primary screen, biochemical, small-molecule microarray, 635/667 nm fluorescence (AID 1153).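 Note: score merges spot fluorescence with signal-to-noise ratio from the scanned slide images.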 The note with it: higher = more signal.
Assay [13] is described as follows: PSAC antagonists in infected red cells, primary screen, cell-based, P. falciparum Indochina, OD700, 1 h (AID 1154). The conditions noted are these: P. falciparum Indochina infected RBC osmotic lysis, higher = more signal, called active from +8 up or from −8 down.
Assay [14] can be described thus: PSAC antagonists in infected red cells, primary screen, cell-based, P. falciparum Indochina, OD700, 2 h (AID 1155).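 Note: lysis reports solute entry through the parasite surface anion channel PSAC; channel blockers reduce lysis of infected cells.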 The conditions noted are these: P. falciparum Indochina infected erythrocytes, osmotic lysis OD700; higher = more signal, called active from +8 up or from −8 down.
A short description of assay [15]: osmotic lysis modulators in infected erythrocytes, primary screen, PSAC antagonist project, cell-based, P. falciparum Indochina, OD700, 3 h (AID 1156). The conditions noted are these: higher = more signal, called active from +8 up or from −8 down.
Assay [16] in a line: PSAC antagonists in infected red cells, primary screen, cell-based, P. falciparum Indochina, OD700, 18 h (AID 1157). The conditions noted are these: P. falciparum Indochina infected erythrocytes, osmotic lysis OD700, 18 h; higher = more signal, called active from +8 up or from −8 down.
A short description of assay [17]: modulators of S6 phosphorylation in cells, primary screen, cell-based, A549, cytoblot, luminescence, serum-stimulated (AID 1158).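 Note: serum-stimulated A549 lung adenocarcinoma cells; signal is phosphorylated S6 detected by cytoblot immunostaining with HRP secondary.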 The note with it: A549 phospho-S6 cytoblot, 5 h, higher = more signal.
Assay [18] concerns the target NADPH oxidase 2 (Homo sapiens) (UniProt P04839). The experiment in a line: NOX2-dependent H2O2 signal modulators, primary screen, NOX inhibitor project, cell-based, HEK293-NOX2, PMA-stimulated, Amplex Red fluorescence (AID 1159). Note: test concentration not given here. The note with it: 45 min, higher = more signal, called active from +8 up or from −8 down.
The target in assay [19] is NADPH oxidase 4 (Homo sapiens) (UniProt Q9NPH5). The experiment in a line: NOX4-dependent H2O2 signal modulators, primary screen, NOX inhibitor project, cell-based, HEK293-NOX4, tetracycline-induced, Amplex Red fluorescence (AID 1160). The note with it: 45 min, higher = more signal, called active from +8 up or from −8 down.
For assay [20], the target named is NADPH oxidase 5 (Homo sapiens) (UniProt Q96PH1). The experiment in a line: NOX5-dependent H2O2 signal modulators, primary screen, NOX inhibitor project, cell-based, HEK293-NOX5, Amplex Red fluorescence (AID 1161). The note with it: HEK293-NOX5, ionomycin, 45 min, higher = more signal.
Sequence of NADPH oxidase 5 (Homo sapiens) (Q96PH1 whole entry, looked up): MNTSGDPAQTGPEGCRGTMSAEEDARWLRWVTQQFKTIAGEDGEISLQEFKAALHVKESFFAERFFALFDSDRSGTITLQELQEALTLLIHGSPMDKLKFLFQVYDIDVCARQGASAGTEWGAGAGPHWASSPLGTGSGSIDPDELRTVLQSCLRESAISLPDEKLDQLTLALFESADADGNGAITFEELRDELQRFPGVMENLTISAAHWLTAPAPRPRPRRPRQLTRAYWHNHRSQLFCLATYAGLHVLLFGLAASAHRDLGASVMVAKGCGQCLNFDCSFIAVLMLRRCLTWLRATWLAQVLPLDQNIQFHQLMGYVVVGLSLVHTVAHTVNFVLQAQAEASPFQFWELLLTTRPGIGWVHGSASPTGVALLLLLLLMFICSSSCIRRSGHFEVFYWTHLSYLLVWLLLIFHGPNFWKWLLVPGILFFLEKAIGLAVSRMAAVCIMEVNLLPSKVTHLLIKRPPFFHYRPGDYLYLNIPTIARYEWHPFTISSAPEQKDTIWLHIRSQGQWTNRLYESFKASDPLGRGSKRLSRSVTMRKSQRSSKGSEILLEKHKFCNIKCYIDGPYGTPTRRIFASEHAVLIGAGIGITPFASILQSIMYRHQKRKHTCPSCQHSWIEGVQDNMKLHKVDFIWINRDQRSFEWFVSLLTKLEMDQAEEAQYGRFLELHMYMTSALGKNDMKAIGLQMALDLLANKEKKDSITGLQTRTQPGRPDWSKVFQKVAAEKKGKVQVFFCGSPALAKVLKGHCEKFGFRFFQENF

Sequence of NADPH oxidase 4 (Homo sapiens) (Q9NPH5 whole entry, looked up): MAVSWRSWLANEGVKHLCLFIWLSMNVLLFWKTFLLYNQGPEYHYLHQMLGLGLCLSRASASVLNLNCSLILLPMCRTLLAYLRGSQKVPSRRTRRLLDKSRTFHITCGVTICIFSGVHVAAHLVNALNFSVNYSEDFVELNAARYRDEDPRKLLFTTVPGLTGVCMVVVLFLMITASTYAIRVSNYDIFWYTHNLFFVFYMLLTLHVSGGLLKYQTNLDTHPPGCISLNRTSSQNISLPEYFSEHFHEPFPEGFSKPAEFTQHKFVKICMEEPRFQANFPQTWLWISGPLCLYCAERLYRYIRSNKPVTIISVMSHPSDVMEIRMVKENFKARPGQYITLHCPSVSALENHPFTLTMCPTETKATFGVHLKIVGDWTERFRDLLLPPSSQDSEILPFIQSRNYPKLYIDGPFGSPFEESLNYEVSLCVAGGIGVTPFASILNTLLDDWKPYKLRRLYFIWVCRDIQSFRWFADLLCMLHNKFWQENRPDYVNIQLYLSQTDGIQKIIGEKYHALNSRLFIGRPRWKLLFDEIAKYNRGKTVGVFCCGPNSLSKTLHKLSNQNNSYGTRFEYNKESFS
Sequence of Torsin-1A (Homo sapiens) (O14656 whole entry, looked up): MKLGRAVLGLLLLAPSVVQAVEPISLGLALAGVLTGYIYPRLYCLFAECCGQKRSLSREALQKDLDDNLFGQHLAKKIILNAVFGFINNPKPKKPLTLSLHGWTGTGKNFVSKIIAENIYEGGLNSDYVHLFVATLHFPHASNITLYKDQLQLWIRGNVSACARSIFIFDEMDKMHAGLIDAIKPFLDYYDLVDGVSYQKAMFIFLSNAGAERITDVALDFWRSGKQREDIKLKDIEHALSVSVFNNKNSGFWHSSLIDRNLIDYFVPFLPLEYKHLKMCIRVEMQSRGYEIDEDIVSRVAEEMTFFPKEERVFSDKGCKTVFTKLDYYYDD
Sequence of Streptavidin (Streptomyces avidinii) (P22629 whole entry, looked up): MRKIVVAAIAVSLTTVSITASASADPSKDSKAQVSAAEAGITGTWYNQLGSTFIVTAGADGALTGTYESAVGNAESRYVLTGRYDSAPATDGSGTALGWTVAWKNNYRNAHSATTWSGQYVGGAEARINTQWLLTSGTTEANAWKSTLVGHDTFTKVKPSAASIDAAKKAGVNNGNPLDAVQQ
Sequence of NADPH oxidase 2 (Homo sapiens) (P04839 whole entry, looked up): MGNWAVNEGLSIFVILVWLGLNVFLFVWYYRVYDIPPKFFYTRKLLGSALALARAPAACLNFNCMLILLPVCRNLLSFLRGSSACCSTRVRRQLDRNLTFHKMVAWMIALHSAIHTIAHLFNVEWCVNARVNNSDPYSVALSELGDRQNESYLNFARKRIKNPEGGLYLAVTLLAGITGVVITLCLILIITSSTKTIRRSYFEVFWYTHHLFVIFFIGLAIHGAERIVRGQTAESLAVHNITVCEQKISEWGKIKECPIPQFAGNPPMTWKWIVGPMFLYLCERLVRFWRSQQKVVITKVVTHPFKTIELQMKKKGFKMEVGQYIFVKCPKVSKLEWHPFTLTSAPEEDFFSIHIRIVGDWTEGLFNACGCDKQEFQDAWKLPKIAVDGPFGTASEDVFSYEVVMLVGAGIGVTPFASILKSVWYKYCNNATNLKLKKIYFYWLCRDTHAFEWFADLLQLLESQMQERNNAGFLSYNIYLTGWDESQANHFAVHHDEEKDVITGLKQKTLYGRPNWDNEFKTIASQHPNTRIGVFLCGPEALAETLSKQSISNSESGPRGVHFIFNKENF

For the compound `CCc1cc2c(nc1CC)CCN(CCC(C)=NOC(C)CN1CCCc3nc(C)c(C)cc31)C2` (stereo not given), the composite z-score in assay [1] worked out at 0.56; in assay [6] it was 0.854; in [7], 0.341; with Torsin-1A (Homo sapiens) [8] it was 1.31; with Torsin-1A (Homo sapiens) [9] it was 0.748; in assay [10] it was 1.35. Besides, the composite z-score in assay [12] worked out at 0.876. Also, the z-score was -0.0844 (inactive) in [2]; -0.129 (inactive) in [3]; 1.14 (inactive) in assay [4]; 0.534 (inactive) in assay [5]; -1.97 (inactive) in assay [11]; 2.25 (inactive) in [13]. Besides, the z-score is -0.0243 (inactive) in assay [14]; 0.0813 (inactive) in [15]; 0.146 (inactive) in assay [16]; -1.08 in [17]; -1.41 (inactive) in [18]; -0.293 (inactive) in assay [19]. Further, the z-score in [20] is -1.86.
For `O=C1[C@H]2[C@H]3[C@H](O)[C@H](O)CC(=NO[C@@H]4O[C@H](CO)[C@@H](O)[C@H](O)[C@H]4O)[C@H]3CC[C@H]2C(=O)N1C1CCCCC1`, the composite z-score is -0.0314 in assay [1]; -0.534 in assay [6]; -0.0313 in [7]; 1.03 in the assay with Torsin-1A (Homo sapiens) [8]; 0.843 in the assay with Torsin-1A (Homo sapiens) [9]; 0.61 in assay [10]. Moreover, in [12], the composite z-score is -0.0046. Besides, the z-score in [2] was 0.582 (inactive); in assay [3] it was 0.423 (inactive); in assay [4], -0.0175 (inactive); in [5], 0.234 (inactive); in assay [11], -0.094 (inactive); in assay [13], 3.65 (inactive). Also, the z-score is -0.0811 (inactive) in assay [14]; -0.284 (inactive) in assay [15]; -0.136 (inactive) in [16]; 0.561 in assay [17]; -0.717 (inactive) in [18]; 1.15 (inactive) in assay [19]. This compound also showed a z-score in assay [20] of 0.329.
Consider `CC(C)(C)N1C(=O)[C@H]2[C@H]3[C@H](O)[C@H](O)CC(=NO[C@@H]4O[C@H](CO)[C@@H](O)[C@H](O)[C@H]4O)[C@@H]3CC[C@H]2C1=O`, for which the composite z-score was 0.324 in assay [1]; -0.223 in assay [6]; 0.0051 in assay [7]; 0.217 with Torsin-1A (Homo sapiens) [8]; 0.254 with Torsin-1A (Homo sapiens) [9]; 1.53 in [10]. Further, the composite z-score in assay [12] was -0.147. In addition, the z-score is -2.45 (inactive) in assay [2]; 0.0108 (inactive) in assay [3]; 0.518 (inactive) in assay [4]; 0.217 (inactive) in assay [5]; 0.383 (inactive) in [11]; 1.13 (inactive) in assay [13]. Also, the z-score in assay [14] is 0.0656 (inactive); in assay [15] it was -0.689 (inactive); in assay [16], 0.106 (inactive); in [17], -0.345; in [18], 1.01 (inactive); in [19] it was -0.022 (inactive). Moreover, in assay [20], the z-score was -2.07.
For the compound `C[C@@H]1C=CCC(=O)OC[C@H](C)C(=O)N[C@@H](C)C(=O)OC1`, the composite z-score is 0.268 in assay [1]; 0.34 in assay [6]; -0.0044 in [7]; 1.51 with Torsin-1A (Homo sapiens) [8]; 0.527 in the assay with Torsin-1A (Homo sapiens) [9]; 1.3 in assay [10]. The composite z-score in assay [12] was -0.0104. Besides, the z-score is -0.568 (inactive) in assay [2]; -0.298 (inactive) in assay [3]; -0.887 (inactive) in assay [4]; -0.24 (inactive) in [5]; 0.811 (inactive) in assay [11]; 0.378 (inactive) in assay [13]. Besides, the z-score in assay [14] was 0.371 (inactive); in [15], 0.623 (inactive); in [16], 0.342 (inactive); in assay [17] it was -0.276; in [18] it was -0.727 (inactive); in assay [19], 0.527 (inactive). For the same compound, the z-score in [20] was 0.619.
